Molecules are shown by their SMILES. Measured potencies and affinities stand elsewhere. Records with an inconclusive call do not appear. Calls of active or inactive are those of the source.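 Rule for the calls: active = fluorescent signal drops by 40% or more, counted as a hit; inconclusive = no clear call, values can overlap the other calls; inactive = the rest, including any activity in the opposite direction.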

The nature of the experiment: blockers of FN fibrillogenesis by fibroblasts – AH1F cells, Alexa488-FN fluorescence, cherry-picks, dose response (AID 1035475).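 Note: AH1F fibroblasts incorporating labeled fibronectin into their extracellular matrix; 0% = neutral control wells and -100% = wells without labeled fibronectin.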 To be noted: Alexa488-fibronectin deposition fluorescence, overnight; series mostly up to 35 µM; activity change, negative = inhibition: at the top concentration.
On to `CO[C@@H]1CN(C)C(=O)c2cc(NC(=O)Nc3ccc(Cl)c(Cl)c3)ccc2OC[C@H](C)NC[C@@H]1C`, for which the “activity change, negative = inhibition” value was 28.4% (inactive).
With `CC(C)NC(=O)N(C)C[C@H]1Oc2ccc(NC(=O)CCN3CCOCC3)cc2C(=O)N([C@H](C)CO)C[C@@H]1C`, the “activity change, negative = inhibition” value is 10.8% (inactive).
As to `CCCCOc1ccc(C(C)NC(=O)C2CCCN(S(=O)(=O)CCC)C2)cc1` (stereo not drawn), the “activity change, negative = inhibition” value was 4.21% (inactive).
On to `O=C(c1cccnc1)N1C[C@H]2[C@@H](c3ccccc31)[C@@H](CO)N2CC1CCCC1`, for which the “activity change, negative = inhibition” value was 44.1% (inactive).
The same measure for `COCC(=O)Nc1ccc2c(c1)C(=O)N(C)[C@H]1CC[C@H](CC(=O)NCc3ccccc3Cl)O[C@@H]1CO2`: 27.3% [at 30 µM] (inactive); for `Cn1cnc(S(=O)(=O)N2CCN(c3ccccc3)CC2)c1`: -23.9% (inactive); for `O=C(c1cccnc1)N1C[C@H]2[C@@H](c3ccccc31)[C@H](CO)N2CC1CCCC1`: 40.5% (inactive).
On to `COc1cccc(CNC(=O)CCc2nnc3ccc(NCCCN4CCCC4=O)nn23)c1`, for which the “activity change, negative = inhibition” value is -9.03% (inactive).
The same measure for `Cc1ccc(S(=O)(=O)N2CC[C@H]3[C@H](CO)Nc4ccc(-c5cccc(C(=O)N(C)C)c5)cc4[C@H]32)cc1`: -23.6% (inactive); for `C[C@H]1CN([C@@H](C)CO)C(=O)c2cccc(NC(=O)Nc3ccc(C(F)(F)F)cc3)c2O[C@@H]1CN(C)C(=O)Nc1cccc2ccccc12`: 18.8% (inactive).
`O=C(CCC(=O)c1cccs1)NCc1cccnc1`: the “activity change, negative = inhibition” value is -16.4% (inactive).
The same measure for `Cc1ccc(Nc2nnc(SCc3ccccc3)s2)cc1`: -41% (inactive); for `O=C(Nc1ccccc1F)N1C[C@@H]2[C@H](c3ccccc31)[C@H](CO)N2C(=O)C1CCOCC1`: 33.8% (inactive); for `Cc1ccn2cc(-c3ccc(NC(=O)c4ccco4)cc3)nc2c1`: -28.4% (inactive).
The same measure for `CO[C@@H]1CN(C)C(=O)c2cc(NC(=O)Nc3ccc(Cl)c(Cl)c3)ccc2OC[C@@H](C)NC[C@@H]1C`: 28.6% (inactive); for `COc1ncccc1C(=O)NC1CCCc2c1cnn2-c1ccc(C)c(C)c1` (stereo not drawn): -16.2% (inactive).
The same measure for `N#C[C@H]1[C@@H](c2ccccc2C2=CCCCC2)[C@H](CO)N1S(=O)(=O)c1ccccc1`: 34.4% [at 30 µM] (inactive).
For the compound `COc1cccc(-c2ccc3c(c2)[C@H]2[C@H](CCN2S(=O)(=O)c2cccc(OC)c2)[C@@H](CO)N3)c1`, the “activity change, negative = inhibition” value was -7.81% (inactive).
With `Cc1ccc(S(=O)(=O)N2CC[C@@H]3[C@H](CO)Nc4ccc(-c5cccc(C(=O)N(C)C)c5)cc4[C@@H]32)cc1`, the “activity change, negative = inhibition” value is -8.78% (inactive).
In the case of `Nc1c(C(=O)NCc2ccco2)nnn1Cc1ccccc1` it was 1.31% (inactive).
Take `CO[C@@H]1CN(C)C(=O)c2cc(NC(=O)Nc3cc(Cl)cc(Cl)c3)ccc2OC[C@@H](C)NC[C@@H]1C`: the “activity change, negative = inhibition” value was 8.56% (inactive).
For the compound `COC(=O)c1c(NC(=O)CN2CCN(c3ccccc3Cl)CC2)sc(C)c1C`, the “activity change, negative = inhibition” value is -27.9% (inactive).
As to `CO[C@H]1CN(C)C(=O)c2cc(NC(=O)Nc3cc(Cl)cc(Cl)c3)ccc2OC[C@H](C)NC[C@@H]1C`, the “activity change, negative = inhibition” value is 6.15% (inactive).
